# According to PubChem BioAssay (NCATS):
# Results filed as inconclusive are left out. Active and inactive are the calls of the source. Calls come from the whole dose curve; as a rule, active = well fitted inhibition curve with a large enough effect; inconclusive = small, poorly fitted or top-dose-only effect; inactive = flat fitted curve, though single readings scatter.
# Tested on: CRL-7250
# Assay: qHTS assay to identify novel small-molecules to repurpose for Merkel cell carcinoma treatment (AID 1296009); note: nearly all actives have a fitted effect of over 60% in size
# Conditions: MCC and control cell lines, CellTiter-Glo viability, 72 h; at 44.8 µM (top of the series) unless noted
# Text: MCC is a rare and aggressive neuroendocrine skin cancer with limited treatment options. Approximately 80% of MCCs have the Merkel cell polyomavirus (MCPyV) DNA integrated into the host genome (virus-positive: VP-MCC) and viral oncogenes drive oncogenesis. The remaining MCCs are virus-negative (VN-MCC) and are caused by UV mutagenesis. To identify novel treatments for VP-MCC and/or VN-MCC we screened three VP-MCC cell lines (WAGA, MKL-1, MKL-2), three VN-MCC cell lines (MCC-13, MCC-26, UISO), and four immortalized, non-transformed control cell lines (HaCaT, HEK293T, CRL7250, NIH-3T3) against ~2,400 compounds in the NCGC Pharmaceutical Collection (NPC) and ~1,900 compounds in the Mechanism Interrogation PlatE (MiPE). Using cell viability as a readout (CellTiter-Glo assay) we found both overlapping and distinct drugs that can be repurposed for the treatment of VP-MCC and VN-MCC.
# A high-throughput screen was conducted in 1536-well white flat bottom plates (Corning) on a Kalypsys robotic system. Cell lines WAGA, MKL-1, MKL-2, MCC-13, MCC-26, UISO, HaCaT, HEK293T, CRL7250, and NIH-3T3 were screened against 2 small molecule annotated drug libraries NPC and MIPE in dose response (8 and 11 pt. respectively) measuring cell viability after 72 hours of incubation. […] A 1,536 pintool (Kalypsys) was used to transfer 23 nL of compound in DMSO to the 1,536-well assay plates. After 72 hr incubation at 37 degree celsius, 2.5 uL of CellTiter-Glo (Promega) was dispensed into each well using a BiorapTR. Plates were incubated at room temperature for 10 min, transferred to a ViewLux (PerkinElmer) and the luminescence was recorded using an exposure time of 2 seconds. Relative luminescence units (RLUs) were normalized to in-plate controls (no cells as a positive (cytotoxicity) control, DMSO as negative control) and the normalized data was processed using NCATS in-house software.
row,Structure (SMILES),outcome
1,NC(N)=NC(=O)c1nc(Cl)c(N)nc1N,inactive
2,CC(C(O)c1ccc(O)cc1)N1CCC(Cc2ccccc2)CC1 (stereo not given),inactive [at 17.4 µM]
3,COC(=O)C1=CCCN(C)C1,inactive
4,O=S1(=O)OC(c2ccc(O)cc2)(c2ccc(O)cc2)c2ccccc21,inactive
5,C[C@H]1CNCCc2ccc(Cl)cc21,inactive
6,Cn1cnc2c1c(=O)[nH]c(=O)n2C,inactive
7,CCC1(c2ccccc2)CCC(=O)NC1=O (stereo not given),inactive
8,Clc1ccc(C(Cn2ccnc2)OCc2c(Cl)cccc2Cl)c(Cl)c1 (stereo not given),inactive
9,Nc1ccc(N=Nc2ccccc2)c(N)n1,inactive
10,COc1ccc2c(c1)c(CC(=O)O)c(C)n2C(=O)c1ccc(Cl)cc1,inactive
11,CCN(CC)CC(=O)OCC(=O)[C@@]1(O)CC[C@H]2[C@@H]3CCC4=CC(=O)CC[C@]4(C)[C@H]3[C@@H](O)C[C@@]21C,inactive
12,CC(C)(C)C(=O)C(Oc1ccc(Cl)cc1)n1ccnc1 (stereo not given),inactive
13,Clc1ccc(Cn2c(CN3CCCC3)nc3ccccc32)cc1,inactive
14,OC1C(O)C(O)C(O)C(O)C1O (stereo not given),inactive
15,CCCCC1(COC(=O)CCC(=O)O)C(=O)N(c2ccccc2)N(c2ccccc2)C1=O,inactive
16,Cc1ccc(Cl)c(OCC(O)CNC(C)(C)C)c1 (stereo not given),inactive
17,O=C(/C=C/c1ccccc1)NCCO,inactive
18,CCCCC(=O)O[C@]1(C(=O)CO)[C@@H](C)C[C@H]2[C@@H]3CCC4=CC(=O)C=C[C@]4(C)[C@@]3(F)[C@@H](O)C[C@@]21C,inactive
19,CNC(=O)CN(CCN(CCN(CC(=O)[O-])CC(=O)NC)CC(=O)[O-])CC(=O)[O-].O.[Gd+3],inactive
20,COP(=O)(OC)OC=C(Cl)Cl,inactive

row,Structure (SMILES),outcome
1,CCCCN(CCCC)C(C(N)=O)c1ccc(OC)cc1 (stereo not given),inactive
2,O=C(O)c1cccc(-c2noc(-c3ccccc3F)n2)c1,inactive
3,CN(C)CCOc1ccccc1Cc1ccccc1,inactive
4,COc1ccccc1N1CCN(CCCNc2cc(=O)n(C)c(=O)n2C)CC1,inactive
5,CCCCCCCC/C=C\CCCCCCCCN,inactive
6,CCOC(=O)[C@H](CCc1ccccc1)N[C@H]1CS[C@H](c2cccs2)CN(CC(=O)O)C1=O,inactive
7,CO[C@@H]1[C@@H](O[C@@H]2O[C@H](C)[C@@H](O[C@H]3C[C@@](C)(O)[C@@H](O)[C@H](C)O3)[C@H](N(C)C)[C@H]2O)[C@@H](CC=O)C[C@@H](C)[C@@H](O[C@@H]2CC[C@H](N(C)C)[C@@H](C)O2)/C=C/C=C/C[C@@H](C)OC(=O)C[C@H]1OC(C)=O,inactive
8,CN1C[C@H](C(=O)N[C@]2(C)O[C@@]3(O)[C@@H]4CCCN4C(=O)[C@H](Cc4ccccc4)N3C2=O)C[C@@H]2c3cccc4[nH]cc(c34)C[C@H]21,inactive
9,COc1cc2[nH]c(=O)[nH]c(=O)c2cc1OC,inactive
10,Cc1cccc(CN2CCN(C(c3ccccc3)c3ccc(Cl)cc3)CC2)c1 (stereo not given),inactive
11,O=c1ccc2ccccc2o1,inactive
12,CN1[C@@H]2CC[C@H]1CC(OC(=O)c1c[nH]c3ccccc13)C2 (stereo not given in full),inactive
13,C[C@@H](C1=C(CCN(C)C)Cc2ccccc21)c1ccccn1,inactive
14,C[C@]12CC[C@@H]3c4ccc(O)cc4CC[C@H]3[C@@H]1CC[C@@H]2OC(=O)CCC1CCCC1,inactive
15,Cc1c(Cl)cccc1Nc1ccccc1C(=O)O,inactive
16,O=C(O)Cc1ccc2c(c1)C(=O)c1ccccc1CO2,inactive
17,CC1(C)[C@@H]2CC[C@@]1(C)C(=O)C2,inactive
18,Cc1[nH]c(C)c(Cl)c(=O)c1Cl,inactive [at 17.4 µM]
19,CN(C)CCN(Cc1ccccc1)c1ccccn1,inactive
20,C[C@@H]1CC[C@@]2(OC1)O[C@H]1C[C@H]3[C@@H]4CC[C@H]5C[C@@H](O)CC[C@]5(C)[C@H]4CC(=O)[C@]3(C)[C@H]1[C@@H]2C,inactive [at 4.96 µM]
